Experimental data published in PubChem BioAssay (NCI).
About 79,000 compounds went through this panel and 15% of them were active in at least one assay; those are over-represented in the sample as a whole. The source made the active and inactive calls. No stated cut-off is given here; in the data, active means growth inhibition above about 70%; inactive means the rest.

Tests used:
[1] = NCI Yeast Anticancer Drug Screen. Data for the rad52 strain (AID 147);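 further: 0% = growth of vehicle-treated control cultures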; conditions: S. cerevisiae rad52 mutant growth inhibition, stronger effect = higher value
How it was run: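 Here a repair-compromised yeast strain receives each compound; its growth is then quantified and normalised to vehicle-only controls.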

[2] = NCI Yeast Anticancer Drug Screen. Data for the wt1 strain (AID 149);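 further: 0% = growth of vehicle-treated wt1 cultures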; conditions: S. cerevisiae wt1 strain (SPY 50644) growth inhibition, stronger effect = higher value
How it was run: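 Readout: yeast growth inhibition, normalised to vehicle controls, in the wt1 strain exposed to test compounds.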

[3] = NCI Yeast Anticancer Drug Screen. Data for the rad50EPP+ strain (AID 151);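 further: 0% = growth of vehicle-treated control cultures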; conditions: S. cerevisiae rad50 mutant strain, stronger effect = higher value
How it was run: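 Read-out is yeast growth inhibition relative to vehicle; cells used were the rad50EPP+ strain.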

[4] = NCI Yeast Anticancer Drug Screen. Data for the mgt1 strain (AID 153); conditions: S. cerevisiae mgt1 mutant growth inhibition, stronger effect = higher value
How it was run: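 Measured: inhibition of mgt1 yeast growth by compound, normalized to vehicle-treated cultures.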

[5] = NCI Yeast Anticancer Drug Screen. Data for the rad50 strain (AID 155);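 further: 0% = growth of vehicle-only cultures of the same strain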; conditions: S. cerevisiae rad50 strain growth inhibition, stronger effect = higher value
How it was run: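 Compounds were tested on a yeast strain with an engineered DNA damage repair alteration; the reported value is growth inhibition normalised to vehicle treatment.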

[6] = NCI Yeast Anticancer Drug Screen. Data for the mec2-1 strain (AID 157); conditions: S. cerevisiae mec2-1 strain, stronger effect = higher value
How it was run: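 Using mec2-1 yeast: add compound, measure growth, express inhibition versus vehicle-treated cultures.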

[7] = NCI Yeast Anticancer Drug Screen. Data for the rad14 strain (AID 159);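 further: 0% = growth of vehicle-treated control cultures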; conditions: S. cerevisiae rad14 strain growth inhibition, stronger effect = higher value
How it was run: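 Compound-treated yeast with a defined DNA-repair lesion; growth inhibition normalised to vehicle-treated cultures.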

[8] = NCI Yeast Anticancer Drug Screen. Data for the CLN2oe strain (AID 163);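 further: 0% = growth of vehicle-only control cultures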; conditions: S. cerevisiae CLN2oe strain, stronger effect = higher value
How it was run: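 Whole-cell yeast growth assay. A strain engineered for altered cell-cycle control received compound, and inhibition relative to vehicle-treated cultures was recorded.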

[9] = NCI Yeast Anticancer Drug Screen. Data for the cln2 rad14 strain (AID 165);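 further: 0% = growth equal to vehicle treated cultures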; conditions: S. cerevisiae cln2 rad14 strain, stronger effect = higher value
How it was run: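 Yeast strain cln2 rad14, bearing defects in cell cycle control and DNA repair, serves as the test system; values reflect growth inhibition compared with vehicle.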

[10] = NCI Yeast Anticancer Drug Screen. Data for the bub3 strain (AID 167); conditions: S. cerevisiae bub3 mutant strain, stronger effect = higher value
How it was run: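 Growth of a checkpoint-deficient yeast mutant is measured after compound exposure. Values represent inhibition relative to vehicle.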

[11] = NCI Yeast Anticancer Drug Screen. Data for the wt2 strain (AID 169);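 further: 0% = growth of vehicle-treated yeast cultures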; conditions: S. cerevisiae wt2 strain growth inhibition, stronger effect = higher value
How it was run: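 Treated yeast vs. vehicle-treated yeast: growth inhibition determined.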

[12] = NCI Yeast Anticancer Drug Screen. Data for the mlh1 strain (AID 171);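 further: 0% = growth of vehicle-treated control cultures of the same strain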; conditions: S. cerevisiae mlh1 strain growth inhibition, stronger effect = higher value
How it was run: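 A yeast strain with a defined genetic lesion serves as the test organism. Cultures receive compound or vehicle, and growth is measured.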

[13] = NCI Yeast Anticancer Drug Screen. Data for the sgs1 strain (AID 173);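 further: 0% = growth of vehicle-only control cultures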; conditions: S. cerevisiae sgs1 mutant, stronger effect = higher value
How it was run: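 A genetically defined yeast mutant is incubated with the test compound, and its growth is compared to that of the same strain given vehicle.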

[14] = NCI Yeast Anticancer Drug Screen. Data for the mlh1 rad18 strain (AID 175); conditions: S. cerevisiae mlh1 rad18 strain growth inhibition, stronger effect = higher value
How it was run: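 Steps: expose repair-defective yeast to compound; measure growth; express inhibition against vehicle-treated controls.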

[15] = NCI Yeast Anticancer Drug Screen. Data for the rad18 strain (AID 177); conditions: S. cerevisiae rad18 mutant growth inhibition, stronger effect = higher value
How it was run: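 Measured value is growth inhibition of a yeast strain bearing a DNA repair alteration, referenced to vehicle-treated cells.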

[16] = at 5.0 µM (retest, dose inferred, filed as 0.5)
[17] = at 50.0 µM (retest, dose inferred, filed as 5.0)

Measured: growth inhibition

Cc1cc2c(cc1C)[n+]([O-])c(-c1nc3ccccc3s1)c(N)[n+]2[O-]
active: [1]; at 100.0 µM 88% | [3]; at 33.0 µM 82% | [3]; at 100.0 µM 97% | [4]; at 100.0 µM 94% | [5]; at 50.0 µM 87.8% | [5]; at 100.0 µM 93% | [6]; [17] 79% | [6]; at 50.0 µM 76% | [6]; at 100.0 µM 97% | [7]; at 100.0 µM 85% | [9]; at 50.0 µM 81.5% | [10]; [17] 92% | [10]; at 50.0 µM 93.7% | [10]; at 100.0 µM 96% | [13]; at 100.0 µM 79% | [14]; [17] 90% | [14]; at 50.0 µM 94.9% | [15]; at 100.0 µM 91%
inactive: [1]; at 1.2 µM 2% | [1]; at 3.7 µM 10% | [1]; at 11.0 µM 20% | [1]; at 33.0 µM 35% | [2]; at 1.2 µM 10% | [2]; at 3.7 µM 13% | [2]; at 11.0 µM 17% | [2]; at 33.0 µM 20% | [2]; at 100.0 µM 25% | [3]; at 1.2 µM 1% | [3]; at 3.7 µM 15% | [3]; at 11.0 µM 44% | [4]; at 1.2 µM 11% | [4]; at 3.7 µM 18% | [4]; at 11.0 µM 23% | [4]; at 33.0 µM 40% | [5]; at 1.2 µM 0% | [5]; at 3.7 µM 10% | [5]; [16] 3% | [5]; at 11.0 µM 23% | [5]; at 33.0 µM 40% | [5]; [17] 58% | [6]; at 1.2 µM 11% | [6]; at 3.7 µM 21% | [6]; [16] 23% | [6]; at 11.0 µM 26% | [6]; at 33.0 µM 37% | [7]; at 1.2 µM 1% | [7]; at 3.7 µM 14% | [7]; at 11.0 µM 22% | [7]; at 33.0 µM 29% | [8]; at 1.2 µM -1% | [8]; at 3.7 µM 5% | [8]; at 11.0 µM 18% | [8]; at 33.0 µM 10% | [8]; at 100.0 µM 25% | [9]; [16] 2% | [9]; [17] 41% | [10]; at 1.2 µM 11% | [10]; at 3.7 µM 32% | [10]; [16] 47% | [10]; at 11.0 µM 46% | [10]; at 33.0 µM 53% | [11]; at 1.2 µM 14% | [11]; at 3.7 µM 18% | [11]; at 11.0 µM 18% | [11]; at 33.0 µM 21% | [11]; at 100.0 µM 58% | [12]; at 1.2 µM 6% | [12]; at 3.7 µM 14% | [12]; at 11.0 µM 17% | [12]; at 33.0 µM 20% | [12]; at 100.0 µM 55% | [13]; at 1.2 µM 10% | [13]; at 3.7 µM 21% | [13]; at 11.0 µM 24% | [13]; at 33.0 µM 39% | [14]; [16] 33% | [15]; at 1.2 µM 4% | [15]; at 3.7 µM 20% | [15]; at 11.0 µM 36% | [15]; at 33.0 µM 63%
